High-throughput results from PubChem.
T cruzi growth-1 = T. cruzi intracellular proliferation inhibitors, primary screen, cell-based, beta-gal Tulahuen parasites, NIH3T3 host, luminescence. inhibition, % at 8.34 µM. T. cruzi beta-gal in NIH3T3, GalScreen luminescence, 90 h. hit rate 5.9% among 77,000;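 active = mean inhibition above about 93%, with at least 55% of replicates each passing it, limit read from the data, passing the limit was not always enough; inconclusive = only one of those two conditions holds; inactive = neither condition holds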
C diff HTS = C. difficile growth inhibitors, primary screen, HTS; growth activity, negative = inhibition, % at 16 µg/mL (by protocol); hit rate 0.25% among 86,000; Clostridium difficile clinical isolate growth, OD600, 24 h; stronger effect = lower value; AID 1259249, 2017;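 active = mean growth activity at or below -80% and every replicate also at or below -80%; inconclusive = mean at or below -80% but some replicate above -80%; inactive = mean growth activity above -80%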
T cruzi growth-2 = T. cruzi intracellular proliferation inhibitors, confirmation, cell-based, NIH3T3 host, beta-gal parasite, luminescence, cherry-pick; shares compounds with T cruzi growth-1; T. cruzi beta-gal in NIH3T3, GalScreen luminescence, 90 h; hit rate 72% among 5,600; inhibition, % at 8.35 µM;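 active = mean replicate inhibition above about 95% and at least 55% of replicates individually reaching it, limit read from the data; inconclusive = only one of the two criteria is met; inactive = neither criterion is met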
T cruzi growth-3 = inhibitors of intracellular T. cruzi replication, confirmation, NIH3T3 host cells, beta-gal parasites, cherry-pick, set 2. shares compounds with T cruzi growth-1. T. cruzi beta-gal in NIH3T3, GalScreen luminescence, 90 h. inhibition, % at 2.09 µM. hit rate 21% among 5,600;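 active = mean inhibition above about 95%, with at least 55% of replicates also reaching it, limit read from the data; inconclusive = meets just one of the two conditions; inactive = meets neither condition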
NIH3T3 tox = cytotoxicity in mouse NIH/3T3 fibroblasts, confirmation, cytotoxicity control for T. cruzi proliferation inhibitor project, cell-based, cherry-pick, single point; shares compounds with T cruzi growth-1; NIH/3T3 viability, CellTiter-Glo ATP luminescence, 90 h; cytotoxicity (signal decrease), % at 8.35 µM; hit rate 14% among 5,600;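 active = mean signal decrease across replicates above about 35% based on untreated-well scatter, with enough replicates individually passing, limit read from the data; inconclusive = no rule stated though some were filed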
3T3 cytotox 2 = NIH/3T3 fibroblast cytotoxicity, confirmation, cytotoxicity control, cell-based, cherry-pick, single point, set 2. shares compounds with T cruzi growth-1. NIH/3T3 viability, CellTiter-Glo ATP luminescence, 90 h. inhibition, % at 24.9 µM. hit rate 56% among 5,600. AID 651744, 2012;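 active = mean loss of cell viability signal at or above a set limit, and enough replicates individually reaching it; inconclusive = meets only the mean limit or only the replicate share; inactive = meets neither condition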
A number is an active result; - = inactive; ? = inconclusive; . = not tested or not shown; + = active, no number. Shown is part of a subset that was picked to be rich in hits.

SMILES	T cruzi growth-1	C diff HTS	T cruzi growth-2	T cruzi growth-3	NIH3T3 tox	3T3 cytotox 2
C[C@H]1CN([C@@H](C)CO)C(=O)Cc2cc(NC(=O)Nc3ccc4c(c3)OCO4)ccc2O[C@H]1CN(C)C(=O)Nc1cccc2ccccc12	-	-	.	.	.	.
C[C@H](CO)N1C[C@H](C)[C@@H](CN(C)S(=O)(=O)c2ccc(F)cc2)Oc2cc(C#Cc3ccc(F)cc3)ccc2S1(=O)=O	107	-	100	109	-	65
O=C(Nc1ccccc1)N1CCCCN2[C@H](CO)[C@H](c3ccc(-c4ccccc4F)cc3)[C@H]2C1	-	-	.	.	.	.
Cc1ccc(S(=O)(=O)N(C)C[C@@H]2OCCCC[C@H](C)Oc3ccc(NS(=O)(=O)c4cccs4)cc3C(=O)N([C@@H](C)CO)C[C@@H]2C)cc1	122	.	98	-	-	-
COc1ccc(S(=O)(=O)Nc2ccc3c(c2)C(=O)N([C@@H](C)CO)C[C@@H](C)[C@@H](CN(C)CC2CCCCC2)O3)cc1	-	-	.	.	.	.
CN1C(=O)c2cc(NC(=O)c3ccc(Cl)cc3)ccc2OC[C@H]2O[C@H](CC(=O)NCc3cccc(F)c3)CC[C@H]21	101	-	-	-	-	-
C[C@@H]1CCCCO[C@@H](CN(C)Cc2ccccc2)[C@H](C)CN([C@H](C)CO)C(=O)c2cc(NC(=O)c3ccncc3)ccc2O1	?	.	-	-	-	-
CCC(=O)N1CCCCN2[C@@H](CO)[C@@H](c3ccc(-c4ccc(F)cc4)cc3)[C@@H]2C1	107	-	-	-	-	70
CN(C)C(=O)c1ccc(-c2ccc3c(c2)[C@@H]2[C@@H](CCN2C(=O)c2ccccn2)[C@@H](CO)N3)cc1	-	-	.	.	.	.
C[C@H]1CN([C@@H](C)CO)C(=O)c2c(c3ccccc3n2C)-c2ccccc2CO[C@@H]1CN(C)S(=O)(=O)c1ccc(C#N)cc1	-	.	.	.	.	.
CN(C)C(=O)c1ccc(-c2ccc([C@@H]3[C@H](CO)N4CCCCN(Cc5cccnc5)C[C@@H]34)cc2)cc1	-	-	.	.	.	.
C[C@H](CO)N1C[C@H](C)[C@@H](CN(C)CC2CCOCC2)Oc2cc(C#Cc3ccccc3F)ccc2S1(=O)=O	121.6	-	99.3	103.0	-	43.3
C[C@H](CO)N1C[C@H](C)[C@H](CN(C)C(=O)Nc2cccc(F)c2)OCc2ccccc2-c2ccccc2C1=O	-	.	.	.	.	.
CCCNC(=O)N(C)C[C@@H]1Oc2ncc(C#Cc3ccncc3)cc2C(=O)N([C@H](C)CO)C[C@H]1C	-	-	.	.	.	.
C[C@@H]1CN([C@H](C)CO)C(=O)CCCn2cc(nn2)CO[C@@H]1CN(C)C(=O)Cc1ccccc1	-	-	.	.	.	.
COc1ccc(S(=O)(=O)N2CCCCN3[C@H](CO)[C@H](c4ccc(C#CCC(C)C)cc4)[C@@H]3C2)cc1	?	-	-	?	41	67
COc1ccc(CN(C)C[C@H]2OCCCC[C@H](C)Oc3ccc(NC(=O)C4CCCCC4)cc3C(=O)N([C@@H](C)CO)C[C@H]2C)cc1	102	-	?	-	-	27
C[C@@H]1CN([C@@H](C)CO)C(=O)c2cc(NS(=O)(=O)c3ccc(Cl)cc3)ccc2O[C@@H]1CN(C)C(=O)Nc1ccccc1	-	-	.	.	.	.
CCC(=O)N1CC[C@@H]2[C@H]1c1cc(C#Cc3ccc(F)cc3)ccc1N[C@@H]2CO	-	-	.	.	.	.
C[C@@H]1CCCCO[C@@H](CN(C)C(=O)Nc2ccccc2)[C@H](C)CN([C@@H](C)CO)C(=O)c2cc(NS(=O)(=O)c3ccc(Cl)cc3)ccc2O1	?	-	108.2	-	-	-
CO[C@@H]1CN(C)C(=O)c2cc(NC(C)=O)ccc2OC[C@H](C)N(Cc2ccc(F)cc2)C[C@H]1C	-	-	.	.	.	.
C[C@@H]1CCCCO[C@H](CN(C)Cc2ccncc2)[C@H](C)CN([C@@H](C)CO)C(=O)c2cc(NC(=O)c3ccccc3)ccc2O1	-	-	.	.	.	.
N#C[C@@H]1[C@H](c2ccc(-c3ccc(F)cc3)cc2)[C@@H](CO)N1c1nc(-c2ccccc2)cs1	.	-	.	.	.	.
C[C@H](CO)N1C[C@H](C)[C@H](CN(C)Cc2ccc(Cl)c(Cl)c2)Oc2ccc(N(C)C)cc2CC1=O	?	-	-	-	-	-
C[C@@H]1CCCCO[C@@H](CN(C)S(=O)(=O)c2cccs2)[C@@H](C)CN([C@@H](C)CO)C(=O)c2cc(N(C)C)ccc2O1	-	-	.	.	.	.
SMILES	T cruzi growth-1	C diff HTS	T cruzi growth-2	T cruzi growth-3	NIH3T3 tox	3T3 cytotox 2
Cc1noc(C)c1NC(=O)Nc1ccc2c(c1)C(=O)N([C@@H](C)CO)C[C@@H](C)[C@H](CN(C)C(=O)Nc1ccc(F)cc1)OCCCC[C@H](C)O2	-	-	.	.	.	.
COc1ccc(S(=O)(=O)N(C)C[C@H]2Oc3c(NC(=O)C4CC4)cccc3C(=O)N([C@H](C)CO)C[C@H]2C)cc1	-	-	.	.	.	.
COc1ccc(CN(C)C[C@H]2Oc3ccc(NS(=O)(=O)c4ccc(Cl)cc4)cc3CC(=O)N([C@H](C)CO)C[C@H]2C)cc1	-	-	.	.	.	.
CCC(=O)N1CCCCN2[C@H](CO)[C@@H](c3ccc(C#Cc4ccccc4F)cc3)[C@H]2C1	112	-	102	-	-	104
C[C@@H]1CN([C@H](C)CO)S(=O)(=O)c2ccc(C#CC3CC3)cc2O[C@@H]1CN(C)CC1CCOCC1	-	-	.	.	.	.
C[C@H]1CN([C@@H](C)CO)S(=O)(=O)c2ccc(C#CCC3CCCC3)cc2O[C@H]1CN(C)C(=O)CC1CC1	122	-	?	-	-	104
O=C(c1ccc2c(c1)OCO2)N1C[C@H]2[C@@H](c3ccccc31)[C@@H](CO)N2C(=O)CC1CC1	-	-	.	.	.	.
C[C@@H]1CN([C@@H](C)CO)C(=O)c2cc(NS(=O)(=O)c3ccc(Cl)cc3)ccc2O[C@@H](C)CCCCO[C@H]1CN(C)Cc1ccc(C(F)(F)F)cc1	?	-	-	113.0	104.1	106.3
CO[C@@H]1CN(C)C(=O)c2ccc(NC(C)=O)cc2OC[C@H](C)N(Cc2cncnc2)C[C@@H]1C	-	.	.	.	.	.
CCCC#Cc1ccc([C@H]2[C@H]3CN(CC4CC4)CCCCN3[C@H]2CO)cc1	-	-	.	.	.	.
COc1ccc(NC(=O)Nc2cccc3c2O[C@@H](CN(C)Cc2ccc(Cl)c(Cl)c2)[C@H](C)CN([C@H](C)CO)C3=O)cc1	109	-	106	107	-	56
